Bioassay records as filed in PubChem BioAssay.
The entries come from a sample that favours hits as a whole.
Dicer inh: human Dicer pre-microRNA cleavage inhibition; Q9UPY3; cat-ELCCA pre-miR-21 Dicer processing, chemiluminescence; hits give high values; z-score at 25 µM; 6% of 47,000 active; in the data active = z-score above about 3, passing the limit was not always enough;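 note: plate controls were vehicle for no effect and no enzyme for full effect; higher signal means more uncleaved substrate so more Dicer inhibition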
Target sequence (Q9UPY3 whole entry, looked up): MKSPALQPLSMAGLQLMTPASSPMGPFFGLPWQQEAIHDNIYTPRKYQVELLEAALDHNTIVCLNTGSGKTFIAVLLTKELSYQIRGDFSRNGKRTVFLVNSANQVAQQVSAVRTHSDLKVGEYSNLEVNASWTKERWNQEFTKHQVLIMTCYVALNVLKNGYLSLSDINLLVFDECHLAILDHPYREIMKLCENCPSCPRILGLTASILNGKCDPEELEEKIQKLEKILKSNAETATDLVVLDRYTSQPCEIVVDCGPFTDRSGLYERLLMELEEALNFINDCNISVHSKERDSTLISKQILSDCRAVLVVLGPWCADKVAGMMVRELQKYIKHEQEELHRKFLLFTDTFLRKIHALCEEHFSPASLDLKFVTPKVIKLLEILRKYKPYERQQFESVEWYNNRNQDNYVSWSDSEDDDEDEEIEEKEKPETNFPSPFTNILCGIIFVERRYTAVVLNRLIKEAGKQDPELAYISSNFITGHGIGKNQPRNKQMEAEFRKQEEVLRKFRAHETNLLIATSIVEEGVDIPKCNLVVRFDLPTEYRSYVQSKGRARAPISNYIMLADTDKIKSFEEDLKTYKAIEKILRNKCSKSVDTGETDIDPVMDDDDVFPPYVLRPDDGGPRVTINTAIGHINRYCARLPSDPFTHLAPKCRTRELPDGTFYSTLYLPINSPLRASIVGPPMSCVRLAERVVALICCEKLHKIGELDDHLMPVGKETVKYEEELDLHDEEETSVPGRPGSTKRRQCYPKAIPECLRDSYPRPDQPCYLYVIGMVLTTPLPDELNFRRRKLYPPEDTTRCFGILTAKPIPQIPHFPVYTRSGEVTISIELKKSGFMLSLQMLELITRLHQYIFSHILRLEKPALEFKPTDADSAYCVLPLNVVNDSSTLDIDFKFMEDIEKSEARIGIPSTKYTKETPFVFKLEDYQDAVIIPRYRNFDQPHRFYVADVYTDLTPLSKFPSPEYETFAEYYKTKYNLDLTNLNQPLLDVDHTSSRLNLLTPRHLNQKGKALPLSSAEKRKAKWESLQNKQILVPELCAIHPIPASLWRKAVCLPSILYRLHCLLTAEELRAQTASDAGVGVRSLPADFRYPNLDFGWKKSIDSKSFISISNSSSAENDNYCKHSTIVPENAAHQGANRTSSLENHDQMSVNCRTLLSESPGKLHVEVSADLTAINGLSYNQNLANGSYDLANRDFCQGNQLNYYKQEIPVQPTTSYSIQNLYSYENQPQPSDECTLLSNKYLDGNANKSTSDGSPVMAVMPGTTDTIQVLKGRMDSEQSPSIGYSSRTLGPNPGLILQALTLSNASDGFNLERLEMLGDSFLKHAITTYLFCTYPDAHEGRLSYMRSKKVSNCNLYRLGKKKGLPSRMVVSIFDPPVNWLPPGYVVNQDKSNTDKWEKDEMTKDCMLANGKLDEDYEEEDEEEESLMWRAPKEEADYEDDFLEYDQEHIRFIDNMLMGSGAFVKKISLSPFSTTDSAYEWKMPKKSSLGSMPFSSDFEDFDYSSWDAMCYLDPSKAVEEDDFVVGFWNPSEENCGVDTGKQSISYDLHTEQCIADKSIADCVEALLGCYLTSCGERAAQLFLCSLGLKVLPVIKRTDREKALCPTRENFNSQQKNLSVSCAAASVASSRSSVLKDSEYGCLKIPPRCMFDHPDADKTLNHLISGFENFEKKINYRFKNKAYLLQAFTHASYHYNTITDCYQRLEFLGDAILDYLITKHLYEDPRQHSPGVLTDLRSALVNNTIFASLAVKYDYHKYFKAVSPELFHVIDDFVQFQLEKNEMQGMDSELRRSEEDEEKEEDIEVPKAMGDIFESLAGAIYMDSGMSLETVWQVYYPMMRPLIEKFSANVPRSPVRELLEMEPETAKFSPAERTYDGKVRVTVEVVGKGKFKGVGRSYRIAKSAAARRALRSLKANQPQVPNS
An asterisk follows results filed as active.

SMILES	Dicer inh
O=S(=O)(Nc1cc(Cl)cc(Cl)c1)c1ccccc1Oc1ccc(Cl)cc1Cl	-0.47
COC(=O)c1c(NC(=O)Nc2cccc(Cl)c2)sc2c1CCCC2	3.4*
COC(=O)Nc1cccc(NC(=O)OC)c1F	-0.35
O=C(CC1(O)C(=O)N(Cc2ccccc2)c2ccc(Br)cc21)c1cccnc1 (stereo not drawn)	2.6
O=C1CCCc2c1[nH]c1ccc(-c3ccccc3)cc21	2.3
C=CCN1C(=O)C2(/C(=C(/O)c3ccc(C)c(F)c3)C(=O)C(=O)N2CCCN(C)C)c2ccccc21 (stereo not drawn)	0.17
O=c1oc2ccccc2n1Cc1ccccc1Cl	4.9*
c1ccc(CN2CC(c3nn[nH]n3)CN(Cc3ccccc3)C2)cc1	-0.38
COc1ccc(C(=O)O)c(Cl)c1OC	-0.43
Nc1nc(-c2ccc(Cl)cc2)cs1	-4.2
COC(=O)C1=C(C(=O)c2ccc(C)cc2)C(c2ccc(OC)cc2OC)n2nnnc2N1 (stereo not drawn)	0.31
O=C(c1nn2c(C(F)(F)F)cc(-c3ccccc3)nc2c1Br)N1CCOCC1	-0.52
CC(C)NC(=O)c1cc2n(n1)C(C(F)(F)F)CC(c1ccc(Br)cc1)N2 (stereo not drawn)	1.8
O=S(=O)(c1ccc2ccccc2c1)N1CCN(C2CCN(Cc3ccccc3)CC2)CC1	3.2*
CCSCCOC(=O)C1=C(C)NC2=C(C(=O)CC(C)(C)C2)C1c1cccc(Cl)c1 (stereo not drawn)	2.4
CCOc1ccc(/C(O)=C2/C(=O)C(=O)N(CCOC)C23C(=O)N(C)c2ccccc23)cc1 (stereo not drawn)	4.1*
Nc1ccc(-c2nc3cc(N)ccc3n2-c2ccccc2)cc1	3.4*
Cc1cc(F)ccc1S(=O)(=O)Nc1ccc2oc3c(c2c1)CC(C)CC3 (stereo not drawn)	6.6*
O=C(c1cccnc1)N(c1ccc2oc(=O)sc2c1)S(=O)(=O)c1ccc(F)cc1	11*
C=CCN=C1NC(=O)C(CC(=O)Nc2ccc(Cl)cc2)S1 (stereo not drawn)	-0.91
COCCCNC(=O)c1nc2ccccc2c(=O)n1NC(=O)C(Cl)(Cl)Cl	0.13
CCc1nnc(NC(=S)NC(=O)c2ccccc2)s1	-0.73
COC(=O)C1=C(C)Nc2nnnn2C1c1ccc(O)cc1 (stereo not drawn)	0.53
S=c1[nH]nc(-c2ccccc2Cl)n1C1CCCCC1	0.48
CCOC(=O)c1cccc(C(=O)Oc2ccccc2)n1	6.2*
SMILES	Dicer inh
O=c1/c(=C\c2cccc(Cl)c2Cl)sc2nc3ccccc3n12	0.53
Cc1nc2n(CCN3CCOCC3)c3ccccc3n2n1	1.2
COc1cc(C2OC(c3cc(C)ccc3[N+](=O)[O-])=NN2C(C)=O)cc(OC)c1OC (stereo not drawn)	-0.46
COc1cccc(CNc2ncc(-c3ccc(Br)cc3)n2C)c1	1.1
Cc1ccc(-c2cn3cccc(OCc4ccc(Cl)c(Cl)c4)c3n2)cc1	-0.91
CC(N)=O	4.1*
Cc1ccc(C2C(C#N)=C(N)Oc3nc[nH]c(=O)c32)cc1 (stereo not drawn)	-0.58
O=C(Cn1nnc(-c2cc(C(F)(F)F)cc(C(F)(F)F)c2)n1)c1ccc(Cl)cc1	-0.03
Cc1nc(C)c(-c2csc(Nc3cccc(O)c3)n2)s1	-1.1
CCOC(=O)c1c(O)c(O)c(C(=O)OCC)n1-c1ccc(OC)cc1	0.01
O=C(Nc1nnc(CCSc2ccc3ccccc3c2)s1)c1ccco1	1
O=C1OC(Nc2ccccc2Sc2ccc(Cl)cc2[N+](=O)[O-])c2ccccc21 (stereo not drawn)	0.08
CN(C)c1ccc(C2CC(=O)C=C(NCc3cccs3)C2)cc1 (stereo not drawn)	1
C=CCN1C(=O)C(O)(CC(=O)c2ccc(C)cc2)c2ccccc21 (stereo not drawn)	-0.13
O=C(O)c1ccc(Nc2ccnc3cc(Cl)ccc23)cc1	1.6
O=C(Cc1ccccc1)NC1=NCCS1	-1.2
CC(=O)N1N=C(c2c(-c3c(Cl)cccc3Cl)noc2C)OC1c1c(Cl)cccc1Cl (stereo not drawn)	-0.32
CC(C)(C)c1ccc(NC(=O)Nc2sccc2-n2cccc2)cc1	6.4*
NNS(=O)(=O)c1ccc(Cl)cc1	-2
O=C(Cc1ccc(Cl)cc1)c1ccc(O)cc1	0.6
COc1ccc(-c2cnc(NCc3ccc(Cl)cc3)n2C)cc1	-0.45
O=C(Nc1ccc2oc(-c3cccc4ccccc34)nc2c1)c1ccc([N+](=O)[O-])o1	1.7
O=C(c1cccnc1)N1CCN(C(=O)c2ccco2)CC1	4.7*
Cc1ccc(-n2cccc2)c(NS(=O)(=O)c2ccc(-c3ccno3)s2)c1	-1.9
N#C/C(=C\N1CCc2ccccc21)C(=O)c1ccccc1	1.5
SMILES	Dicer inh
CC1(C)CC(n2c(SCC(=O)c3ccc(Br)cc3)nc3ccccc3c2=O)CCO1 (stereo not drawn)	0.54
Cc1cc(Cl)c(OC(=O)c2c(Cl)cccc2Cl)c(Cl)c1	-1.2
Cc1ccc(S(=O)(=O)N(C)Cc2nc(-c3ccccc3)no2)cc1	1.2
COc1ccc(C2/C(=C(\O)c3ccc(C)cc3)C(=O)C(=O)N2CCCN(C)C)cc1 (stereo not drawn)	2.5
CC1CCc2oc3ccc(NS(=O)(=O)c4cccc5cccnc45)cc3c2C1 (stereo not drawn)	-0.24
Fc1ccc(N=C/C=C/C=C/Nc2ccc(F)cc2)cc1	3.1*
Cc1ccc(C2CC(C(F)(F)F)n3nc(C(=O)NCc4c(C)nn(C)c4C)c(Cl)c3N2)cc1 (stereo not drawn)	-1.2
COc1ccc(Oc2coc3cc(OCc4ccc(C)cc4)ccc3c2=O)cc1	-0.07
Cc1cc(C)c(C#N)c(SCc2ccc(Br)cc2)n1	0.72
Cc1cc2ncc(-c3ccnc(SCc4c(Cl)cccc4Cl)n3)c(C)n2n1	24*
CN(C)c1ccc(/C=C(\C#N)c2ccc([N+](=O)[O-])cc2)cc1[N+](=O)[O-]	-0.29
Cn1c(Sc2nc3ccc(Cl)cc3s2)nnc1-c1ccc2ccccc2c1	-0.12
Cc1ccc(N/C=C(\C#N)S(=O)(=O)c2ccc(Cl)cc2)c(C)c1	-0.81
N#Cc1ccc(CSC2=NCCCN2C2CCCCC2)cc1	-0.2
CC(=O)Oc1ccc2c(c1)CCC1C2=CCC2(C)C(OC(C)=O)CCC12 (stereo not drawn)	3.4
O=C(CSc1ccc([N+](=O)[O-])cn1)Nc1ccc(F)cc1F	-0.91
C/C(=N\O)C(C)(C)Nc1cccc(Br)c1	0.34
CCOC(=O)c1noc(Oc2ccc(Cl)cc2Cl)n1	1.3
N/C(Cn1ccc(C(F)(F)F)n1)=N\OC(=O)Nc1ccc(Cl)cc1	1.5
CCO/C=C1\C(=O)N(c2ccc(C)cc2)C(=O)c2cc(OC)ccc21	0.4
O=C(Cn1cnc2c(nnn2Cc2ccccc2)c1=O)c1ccc(Br)cc1	-1.6
C=CCN1C(=O)C(O)(CC(=O)c2ccc(C)o2)c2cc(Br)ccc21 (stereo not drawn)	2.6
COC(=O)c1ccc(CSc2ccccc2NC(=S)Nc2cccc(C(F)(F)F)c2)o1	4.4*
CCc1ccc(C2CC(c3cccc(C)c3)n3nc(N)nc3N2)cc1 (stereo not drawn)	-0.17
O=C1OC(Nc2ccccc2F)c2ccccc21 (stereo not drawn)	-2.4
SMILES	Dicer inh
O=C(O)CCC(=O)c1ccc2c(c1)OCCCO2	1.2
COc1ccc(C2C(C(=O)c3cc4ccccc4o3)=C(O)C(=O)N2CCN(C)C)cc1OC (stereo not drawn)	-0.87
O=C(c1ncoc1-c1ccccc1)N(Cc1ccccn1)Cc1ccccn1	-0.52
O=C(NCc1ccc(S(=O)(=O)Nc2ccc3c(c2)OCCO3)s1)c1ccccc1	3.2*
CC1=C(C(=O)OCCOc2ccccc2)C(c2ccc(O)cc2)C2=C(CC(C)(C)CC2=O)N1 (stereo not drawn)	-0.31
FC(F)(F)C1=CC(c2ccccc2)=NCCN1	3.1*
c1ccc(-c2c(-c3ccccc3)c3ccccn3c2CN2CCOCC2)cc1	-2.1
CCOC(=O)c1oc2cccc(OC(C)=O)c2c1C	5.7*
NC(=O)c1sccc1NS(=O)(=O)c1cc(Cl)c(Cl)cc1Cl	-0.01
